The target of assay [1] is chicken Estrogen Receptor (ERa), ESR1 (gene 396099) (UniProt P06212). As to the kind of experiment: ATG_chERa_XSP2: Attagene TRANS-FACTORIAL Multi-Species (XSP2) HepG2 Assay for chicken Estrogen Receptor (ERa) (AID 2283817).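 Further: actives raise reporter signal above DMSO so AC50 reflects ER activation.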 Put shortly: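 HepG2 cells transiently transfected with multiplexed GAL4-UAS reporter units expressing chimeric chicken ERa-Gal4; 24 h compound exposure. Reporter mRNA measured by RT-PCR with 6-FAM labelling, HpaI digestion and capillary electrophoresis; gain-of-signal fitted versus DMSO.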
Sequence of chicken Estrogen Receptor (ERa), ESR1 (gene 396099) (P06212 whole entry, looked up, the tested form may be a part): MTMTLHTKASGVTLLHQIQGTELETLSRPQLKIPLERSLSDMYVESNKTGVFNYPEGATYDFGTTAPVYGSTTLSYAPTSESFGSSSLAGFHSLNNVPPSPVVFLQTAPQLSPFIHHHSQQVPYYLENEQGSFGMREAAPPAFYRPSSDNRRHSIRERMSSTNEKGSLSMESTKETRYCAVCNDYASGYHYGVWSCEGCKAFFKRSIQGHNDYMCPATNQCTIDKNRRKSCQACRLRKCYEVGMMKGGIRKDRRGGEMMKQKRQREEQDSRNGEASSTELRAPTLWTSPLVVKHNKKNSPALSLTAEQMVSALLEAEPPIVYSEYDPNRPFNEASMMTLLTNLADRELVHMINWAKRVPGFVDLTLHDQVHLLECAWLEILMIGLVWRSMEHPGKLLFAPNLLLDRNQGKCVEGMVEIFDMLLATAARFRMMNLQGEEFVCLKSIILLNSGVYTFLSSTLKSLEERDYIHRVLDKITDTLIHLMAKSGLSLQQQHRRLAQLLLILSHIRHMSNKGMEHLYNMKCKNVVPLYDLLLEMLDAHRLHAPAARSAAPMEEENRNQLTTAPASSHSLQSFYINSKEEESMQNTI

The subject of assay [2] is zebrafish Estrogen Receptor (ER2b), gene 317733. Briefly: ATG_zfER2b_XSP2: Attagene TRANS-FACTORIAL Multi-Species (XSP2) HepG2 Assay for zebrafish Estrogen Receptor (ER2b) (AID 2283823).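 Further: fitted upward as reporter gain over DMSO so potency reflects activation.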 An outline of the steps: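 Cells used were HepG2, transiently transfected with chimeric nuclear receptor-Gal4 reporter units. After 24 h of chemical treatment, reporter transcripts were amplified by RT-PCR, labelled and sized by capillary electrophoresis, with induction analysed relative to DMSO.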

Assay [3] relates to frog Estrogen Receptor (ER2), gene 100174814. Briefly: ATG_frER2_XSP2: Attagene TRANS-FACTORIAL Multi-Species (XSP2) HepG2 Assay for frog Estrogen Receptor (ER2) (AID 2283828). An outline of the steps: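 Human liver HepG2, transient MRTU transfection (TRANS format, exogenous NR–Gal4). 24 h cpd exposure. Total RNA → RT → PCR → FAM label → HpaI cut → CE. Positive direction vs DMSO.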

Assay [4] addresses mouse Peroxisome Proliferator-activated Receptor gamma (PPARg), Pparg (gene 19016) (UniProt P37238). Briefly: ATG_mPPARg_XSP2: Attagene TRANS-FACTORIAL Multi-Species (XSP2) HepG2 Assay for mouse Peroxisome Proliferator-activated Receptor gamma (PPARg) (AID 2283830).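 Further: hits are gains in reporter mRNA above DMSO so AC50 marks activation.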 An outline of the steps:
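HepG2 cells transiently transfected with GAL4-UAS reporter units for chimeric NR-Gal4 proteins including mouse PPARg, exposed 24 h; medium contained 3 nM 6-alpha-fluorotestosterone and 1.5 nM norgestrel. Reporter mRNA quantified by RT-PCR, HpaI digestion and capillary electrophoresis, vs DMSO.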

Assay [5] deals with Nuclear receptor subfamily 1 group I member 2 (Mus musculus) (UniProt O54915). As to the kind of experiment: ATG_mPXR_XSP2: Attagene TRANS-FACTORIAL Multi-Species (XSP1) HepG2 Assay for mouse Pregnane X Receptor (PXR) (AID 2283831). An outline of the steps:
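Reporter transcripts were quantified by RT-PCR, FAM primer extension, HpaI digestion and capillary electrophoresis after 24 h of chemical exposure in transiently transfected HepG2 cells carrying chimeric receptor-GAL4 constructs; DMSO served as baseline.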

Assay [6] addresses zebrafish Thyroid Hormone Receptor alpha (TRa), thraa (gene 30670) (UniProt Q98867). Briefly: ATG_zfTRa_XSP2: Attagene TRANS-FACTORIAL Multi-Species (XSP1) HepG2 Assay for zebrafish Thyroid Hormone Receptor alpha (TRa) (AID 2283832).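 Further: actives raise zebrafish TRa-Gal4 reporter transcript above DMSO baseline.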 An outline of the steps: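 Transient transfection of human HepG2 with GAL4-UAS reporter units, then 24 h chemical treatment. RNA isolated, reverse-transcribed, PCR-amplified, FAM-labelled, HpaI-digested and run on capillary electrophoresis. Gain-of-signal relative to DMSO.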

Assay [7] relates to zebrafish Peroxisome Proliferator-activated Receptor gamma (PPARg), gene 557037. Briefly: ATG_zfPPARg_XSP2: Attagene TRANS-FACTORIAL Multi-Species (XSP2) HepG2 Assay for zebrafish Peroxisome Proliferator-activated Receptor gamma (PPARg) (AID 2283833).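 Further: actives increase reporter signal over DMSO so AC50 reflects activation.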 An outline of the steps: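 Multi-species TRANS format in HepG2, 24 h dosing; medium also contained 3 nM 6-alpha-fluorotestosterone and 1.5 nM norgestrel to stimulate androgen receptor. Zebrafish PPARg-GAL4 induced reporter mRNA was measured by RT-PCR/capillary electrophoresis.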

Assay [8] has as its system turtle Thyroid Hormone Receptor, alpha (TRa), gene 101949057. As to the kind of experiment: ATG_trTRa_XSP2: Attagene TRANS-FACTORIAL Multi-Species (XSP1) HepG2 Assay for turtle Thyroid Hormone Receptor, alpha (TRa) (AID 2283834).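 Further: hits raise reporter mRNA over the DMSO baseline so AC50 marks activators.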 Put shortly:
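Transfection of HepG2 with multiple reporter transcription units, then chemical dosing for 24 h. Total RNA was reverse-transcribed, reporter sequences PCR-amplified and FAM-labelled, then sized by capillary electrophoresis. DMSO served as baseline.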

Assay [9] in a line: ATG_M_61_XSP2: Attagene TRANS-FACTORIAL Multi-Species (XSP2) HepG2 Assay for M61 Transcription Factor (Internal Marker) (AID 2283835; active means hit-call score of the fitted dose curve at least 0.9, where 1 is the maximum; inactive means score below 0.9;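 further: active means a rise in signal above the DMSO baseline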). An outline of the steps: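 HepG2 cells transiently transfected with multiple GAL4-UAS reporter units; 3 nM 6-alpha-fluorotestosterone and 1.5 nM norgestrel present to stimulate androgen receptor. After 24 h compound exposure, reporter mRNA measured by RT-PCR and capillary electrophoresis fluorescence, gain-of-signal versus DMSO baseline.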

Assay [10] concerns the target human Thyroid hormone Receptor beta (TRb), THRB (gene 7068) (UniProt P10828). As to the kind of experiment: ATG_hTRb_XSP2: Attagene TRANS-FACTORIAL Multi-Species (XSP2) HepG2 Assay for human Thyroid hormone Receptor beta (TRb) (AID 2283840).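 Further: actives raise reporter mRNA so potency reflects agonist-like gain of signal.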 Put shortly:
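Transient transfection of human HepG2 with multi-species NR-Gal4/GAL4-UAS reporter constructs; 24 h compound treatment; RNA isolation, reverse transcription, PCR and HpaI digest; capillary electrophoresis of labeled fragments; activity fitted upward versus DMSO.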

Assay [11] relates to chicken Androgen Receptor (AR), gene 422165. As to the kind of experiment: ATG_chAR_XSP2: Attagene TRANS-FACTORIAL Multi-Species (XSP2) HepG2 Assay for chicken Androgen Receptor (AR) (AID 2283819).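 Further: hits raise reporter mRNA above DMSO so potency is for activation.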 Put shortly: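 HepG2 cells transiently transfected with chicken AR–GAL4 chimeric reporter constructs, stimulated with 3 nM 6-alpha-fluorotestosterone plus 1.5 nM norgestrel, dosed 24 h. Reporter mRNA quantified by RT-PCR and capillary electrophoresis; gain of signal fitted versus DMSO.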

Assay [12] concerns zebrafish Androgen Receptor (AR), gene 100005148. Briefly: ATG_zfAR_XSP2: Attagene TRANS-FACTORIAL Multi-Species (XSP2) HepG2 Assay for zebrafish Androgen Receptor (AR) (AID 2283825).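 Further: hits raise reporter mRNA above DMSO so AC50 reflects agonist-type gain.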 An outline of the steps: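 Zebrafish AR–GAL4 chimera transiently expressed with GAL4-UAS reporter in HepG2 cells, co-stimulated with 3 nM 6-alpha-fluorotestosterone and 1.5 nM norgestrel; 24 h dosing, reporter mRNA read by RT-PCR/capillary electrophoresis versus DMSO.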

Assay [13] deals with Estrogen receptor (Homo sapiens) (UniProt P03372). Briefly: ATG_hERa_XSP2: Attagene TRANS-FACTORIAL Multi-Species (XSP2) HepG2 Assay for human Estrogen Receptor (ERa) (AID 2283827). Put shortly: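 HepG2 cells transiently transfected with multiplexed GAL4-UAS reporters driven by chimeric receptor-Gal4 proteins, dosed 24 h with 3 nM 6-alpha-fluorotestosterone and 1.5 nM norgestrel present. Reporter mRNA by RT-PCR and capillary electrophoresis; gain-of-signal fit versus DMSO.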
Sequence of Estrogen receptor (Homo sapiens) (P03372 whole entry, looked up, the tested form may be a part): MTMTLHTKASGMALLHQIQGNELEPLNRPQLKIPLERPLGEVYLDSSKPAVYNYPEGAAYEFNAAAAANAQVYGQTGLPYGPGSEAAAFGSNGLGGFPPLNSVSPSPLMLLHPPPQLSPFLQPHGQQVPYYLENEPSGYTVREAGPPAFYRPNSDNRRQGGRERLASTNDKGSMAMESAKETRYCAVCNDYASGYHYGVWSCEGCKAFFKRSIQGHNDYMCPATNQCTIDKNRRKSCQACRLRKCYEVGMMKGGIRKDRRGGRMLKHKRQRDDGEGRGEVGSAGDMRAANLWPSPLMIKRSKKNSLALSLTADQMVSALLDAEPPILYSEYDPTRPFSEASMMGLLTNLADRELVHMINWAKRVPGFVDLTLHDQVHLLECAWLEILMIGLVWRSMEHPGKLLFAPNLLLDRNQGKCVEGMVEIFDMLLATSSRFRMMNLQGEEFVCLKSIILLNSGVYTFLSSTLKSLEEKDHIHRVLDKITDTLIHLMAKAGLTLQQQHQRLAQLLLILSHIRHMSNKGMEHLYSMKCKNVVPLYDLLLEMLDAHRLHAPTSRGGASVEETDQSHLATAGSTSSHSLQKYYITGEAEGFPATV

Assay [14] can be described thus: ATG_XTT_Cytotoxicity_XSP2: Cytotoxicity Assessment in the Attagene TRANS-FACTORIAL Multi-Species (XSP2) HepG2 Assay (AID 2283837). An outline of the steps: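 HepG2 cells, transiently transfected with multiple reporter constructs, exposed to chemical for 24 h. Cell number assessed with XTT fluorescence read-out; loss of signal fitted relative to DMSO.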
The target of assay [15] is human Thyroid hormone Receptor alpha (TRa), THRA (gene 7067) (UniProt P10827). As to the kind of experiment: ATG_hTRa_XSP2: Attagene TRANS-FACTORIAL Multi-Species (XSP2) HepG2 Assay for human Thyroid hormone Receptor alpha (TRa) (AID 2283838). Put shortly: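 HepG2 cells were transiently transfected with GAL4-UAS reporter units for chimeric human TRa-Gal4 and dosed for 24 hours, with 3 nM 6-alpha-fluorotestosterone and 1.5 nM norgestrel present. Reporter mRNA was quantified by RT-PCR, FAM labelling and capillary electrophoresis, with gain of signal fitted versus DMSO.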
Sequence of human Thyroid hormone Receptor alpha (TRa), THRA (gene 7067) (P10827 whole entry, looked up, the tested form may be a part): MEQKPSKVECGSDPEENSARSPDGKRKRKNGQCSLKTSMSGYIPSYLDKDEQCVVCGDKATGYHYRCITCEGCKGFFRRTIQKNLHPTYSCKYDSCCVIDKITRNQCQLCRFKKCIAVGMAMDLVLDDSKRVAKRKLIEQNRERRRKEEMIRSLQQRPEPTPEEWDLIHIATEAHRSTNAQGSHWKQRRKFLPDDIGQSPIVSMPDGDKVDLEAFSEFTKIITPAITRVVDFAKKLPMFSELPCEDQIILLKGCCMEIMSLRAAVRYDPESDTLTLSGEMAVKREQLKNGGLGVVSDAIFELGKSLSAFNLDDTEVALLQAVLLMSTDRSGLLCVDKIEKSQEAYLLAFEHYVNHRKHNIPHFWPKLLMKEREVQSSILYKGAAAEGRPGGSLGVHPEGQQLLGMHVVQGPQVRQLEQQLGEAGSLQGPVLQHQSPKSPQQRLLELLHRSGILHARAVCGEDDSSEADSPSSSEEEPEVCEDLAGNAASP

The target of assay [16] is frog Thyroid hormone Receptor alpha (TRa), thra-a (gene 397942) (UniProt P15204). As to the kind of experiment: ATG_frTRa_XSP2: Attagene TRANS-FACTORIAL Multi-Species (XSP2) HepG2 Assay for frog Thyroid hormone Receptor alpha (TRa) (AID 2283839).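 On AC50: AC50 reflects induction of frog TRa-driven reporter mRNA above DMSO baseline.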 Put shortly:
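Transfect HepG2 with multiple reporter units (GAL4-UAS), dose chemical, incubate 24 h. Isolate RNA, reverse-transcribe, PCR-amplify reporter, label with 6-FAM by primer extension, digest with HpaI, run capillary electrophoresis; induction scored against DMSO.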

Assay [17] deals with Sodium/Iodide Symporter (NIS), SLC5A5 (gene 6528). As to the kind of experiment: CPHEA_Stoker_NIS_Inhibition_RAIU: CPHEA's Radioactive Iodide Uptake (RAIU) Assay for Sodium/Iodide Symporter (NIS) Inhibition, Stoker and Laws Labs (AID 2283841). An outline of the steps: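 hNIS-HEK293T-EPA cells incubated 2 h at room temperature with compound (0.001–100 uM, 0.5% DMSO) and 329 pM final 125I in HBSS/10 mM HEPES, pH 7.4. Intracellular 125I counted; normalised to DMSO maximal uptake, triplicate, three biological replicates.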

Assay [18] is described as follows: CPHEA_Stoker_NIS_Cytotoxicity: Cytotoxicity Assessment for CPHEA's Radioactive Iodide Uptake (RAIU) Assay for Sodium/Iodide Symporter (NIS) Inhibition, Stoker and Laws Labs (AID 2283897). An outline of the steps:
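hNIS-HEK293T-EPA cells, human NIS expressed in HEK293T, treated 2 h with chemicals (0.001–100 uM, 0.5% final DMSO). ATP content read by CellTiter-Glo luminescence; loss of signal analysed relative to DMSO.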

Assay [19] relates to frog Androgen Receptor (AR), gene 399456. Briefly: ATG_frAR_XSP2: Attagene TRANS-FACTORIAL Multi-Species (XSP2) HepG2 Assay for frog Androgen Receptor (AR) (AID 2283824).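 Further: actives raise reporter signal above DMSO so AC50 reflects agonist-like induction.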 Put shortly:
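HepG2 cells transiently transfected with GAL4-UAS reporter units and frog (Xenopus laevis) AR-Gal4 chimera; reporter mRNA measured 24 h after dosing by RT-PCR and capillary electrophoresis. Gain of signal fitted relative to DMSO baseline.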

By AC50 is commonly meant the concentration giving half of the maximal activity seen.

SMILES strings stand for the structures. “And” between values parts separate entries of the source, which are not always exact repeats. Identical values can stand only once. Inconclusive results are not listed. The source holds several records for some structures; these can differ, active in one and inactive in another. The source made the active and inactive calls. How the source made its calls, unless noted: active means hit-call score of the fitted dose curve at least 0.9, where 1 is the maximum; inconclusive means response in the unintended direction; inactive means score below 0.9.

Sequence of Nuclear receptor subfamily 1 group I member 2 (Mus musculus) (O54915 whole entry, looked up, the tested form may be a part): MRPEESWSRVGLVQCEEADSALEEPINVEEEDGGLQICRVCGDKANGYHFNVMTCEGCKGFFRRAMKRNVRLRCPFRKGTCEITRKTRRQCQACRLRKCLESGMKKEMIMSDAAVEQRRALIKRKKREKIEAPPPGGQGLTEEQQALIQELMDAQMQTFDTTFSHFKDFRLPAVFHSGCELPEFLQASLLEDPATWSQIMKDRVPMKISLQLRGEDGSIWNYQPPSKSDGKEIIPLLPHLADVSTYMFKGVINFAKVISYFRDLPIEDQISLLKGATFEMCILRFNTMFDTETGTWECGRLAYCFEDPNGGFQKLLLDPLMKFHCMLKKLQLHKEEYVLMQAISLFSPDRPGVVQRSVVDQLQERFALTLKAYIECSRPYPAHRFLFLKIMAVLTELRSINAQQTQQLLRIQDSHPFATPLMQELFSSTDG
Sequence of human Thyroid hormone Receptor beta (TRb), THRB (gene 7068) (P10828 whole entry, looked up, the tested form may be a part): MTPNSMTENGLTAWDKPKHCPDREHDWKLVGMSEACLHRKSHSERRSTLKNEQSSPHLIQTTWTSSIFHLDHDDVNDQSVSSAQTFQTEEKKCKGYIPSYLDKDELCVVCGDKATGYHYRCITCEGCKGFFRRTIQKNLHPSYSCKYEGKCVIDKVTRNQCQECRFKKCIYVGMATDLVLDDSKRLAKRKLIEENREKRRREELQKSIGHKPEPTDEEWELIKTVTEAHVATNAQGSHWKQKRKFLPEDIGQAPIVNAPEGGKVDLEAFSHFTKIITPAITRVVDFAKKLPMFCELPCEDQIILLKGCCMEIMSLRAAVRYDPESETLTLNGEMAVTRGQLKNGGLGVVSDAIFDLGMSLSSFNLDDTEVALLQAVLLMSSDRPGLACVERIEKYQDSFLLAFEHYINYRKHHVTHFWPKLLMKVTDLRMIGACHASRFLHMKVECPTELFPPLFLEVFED
Sequence of mouse Peroxisome Proliferator-activated Receptor gamma (PPARg), Pparg (gene 19016) (P37238 whole entry, looked up, the tested form may be a part): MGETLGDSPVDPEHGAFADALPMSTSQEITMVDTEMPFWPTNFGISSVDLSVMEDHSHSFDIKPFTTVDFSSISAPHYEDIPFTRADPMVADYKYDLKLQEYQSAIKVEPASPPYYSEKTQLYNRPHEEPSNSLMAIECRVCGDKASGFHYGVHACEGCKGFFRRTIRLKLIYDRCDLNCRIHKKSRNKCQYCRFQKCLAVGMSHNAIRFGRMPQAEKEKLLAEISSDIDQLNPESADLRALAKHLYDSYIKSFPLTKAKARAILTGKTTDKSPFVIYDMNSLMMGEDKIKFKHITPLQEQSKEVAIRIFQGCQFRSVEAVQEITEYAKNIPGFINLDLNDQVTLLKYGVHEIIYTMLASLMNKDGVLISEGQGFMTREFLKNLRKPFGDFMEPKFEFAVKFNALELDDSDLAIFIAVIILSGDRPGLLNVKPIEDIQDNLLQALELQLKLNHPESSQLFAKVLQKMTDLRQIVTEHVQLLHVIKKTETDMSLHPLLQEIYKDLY
Sequence of zebrafish Thyroid Hormone Receptor alpha (TRa), thraa (gene 30670) (Q98867 whole entry, looked up, the tested form may be a part): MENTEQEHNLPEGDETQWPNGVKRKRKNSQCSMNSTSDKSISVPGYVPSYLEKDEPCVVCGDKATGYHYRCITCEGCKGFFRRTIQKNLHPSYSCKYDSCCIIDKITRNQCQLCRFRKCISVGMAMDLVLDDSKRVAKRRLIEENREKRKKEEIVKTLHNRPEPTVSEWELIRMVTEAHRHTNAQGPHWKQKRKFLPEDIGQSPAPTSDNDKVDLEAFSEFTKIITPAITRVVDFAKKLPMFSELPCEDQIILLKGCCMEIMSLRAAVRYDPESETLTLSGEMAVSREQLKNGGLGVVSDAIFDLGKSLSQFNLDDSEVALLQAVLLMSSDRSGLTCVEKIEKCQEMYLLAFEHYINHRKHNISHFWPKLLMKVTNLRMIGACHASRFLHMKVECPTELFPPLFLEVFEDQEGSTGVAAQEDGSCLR
Sequence of frog Thyroid hormone Receptor alpha (TRa), thra-a (gene 397942) (P15204 whole entry, looked up, the tested form may be a part): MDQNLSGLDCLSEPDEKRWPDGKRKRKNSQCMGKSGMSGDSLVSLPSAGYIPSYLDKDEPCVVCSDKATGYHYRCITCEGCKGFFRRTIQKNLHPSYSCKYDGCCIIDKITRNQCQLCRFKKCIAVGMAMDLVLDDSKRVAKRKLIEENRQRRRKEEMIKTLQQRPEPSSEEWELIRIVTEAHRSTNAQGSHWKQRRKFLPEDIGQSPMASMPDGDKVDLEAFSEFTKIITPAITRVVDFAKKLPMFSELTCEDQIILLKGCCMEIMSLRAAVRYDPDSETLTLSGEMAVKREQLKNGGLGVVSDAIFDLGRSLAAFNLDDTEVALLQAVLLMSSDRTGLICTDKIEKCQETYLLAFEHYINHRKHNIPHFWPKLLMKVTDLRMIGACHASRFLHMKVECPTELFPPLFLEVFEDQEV

As to `C[C@]12CC[C@H](O)CC1=CC[C@@H]1[C@@H]2CC[C@]2(C)C(=O)CC[C@@H]12`, the AC50 is 2.19 µM (active) and 1.14 µM (active) in assay [1]; 2.89 µM (active) and 1.73 µM (active) in [2]; 3.43 µM (active) and 2.23 µM (active) in assay [3]; 6.42 µM (active) and 5.9 µM (active) in [5]. The compound was classed as inactive in [4], in [6], in assay [7], in assay [8], in [9] and in [10].

For the compound `CC(=O)C=C(C)C`, the outcome in [1], in assay [11], in assay [2], in [12], in assay [13] and in [4] was inactive. The compound was classed as inactive in [5], in assay [6], in [7], in assay [8], in assay [9] and in assay [14]. Besides, the call in [15], in assay [16] and in [10] was inactive. For the same compound, the AC50 in assay [3] is 183 µM (active).

With `Clc1ccc(C2(Cn3cncn3)CC(Br)CO2)c(Cl)c1` (configuration not stated), the AC50 in assay [1] is 3.47 µM (active); in [2], 51.4 µM (active) and 29.2 µM (active); in assay [13], 4.43 µM (active) and 6.56 µM (active); in assay [3], 28.8 µM (active); in assay [4], 62.7 µM (active); in assay [5], 3.32 µM (active) and 1.59 µM (active). Further, the AC50 in [8] was 26.9 µM (active); in assay [16], 5.44 µM (active). The result in assay [1], in [3], in assay [4], in [6], in [7] and in [8] was inactive. For the same compound, the outcome in [9], in [14], in assay [15], in [16], in [10] and in [17] was inactive. In assay [18], the result was inactive.

For the compound `CC(C)(C)c1cc(O)ccc1O`, the AC50 in [1] is 24.6 µM (active); in assay [2] it was 55.2 µM (active); in assay [13] it was 33.1 µM (active); in assay [3], 46.8 µM (active); in [4], 70.6 µM (active); in assay [6], 54.9 µM (active). The outcome in [11], in assay [19], in assay [5], in assay [7], in assay [8] and in assay [9] was inactive. For the same compound, the result in assay [15], in assay [16] and in assay [10] was inactive.

(Values after PubChem BioAssay (EPA / NIEHS).)
